Our source for the inhibition values is PubChem BioAssay AID2013 (Sanford-Burnham Center for Chemical Genomics, 2009).

The whole screen tested about 290,000 compounds, of which about 370 (0.13%) were called active. For the sample, actives were picked, then their nearest neighbours and some compounds at random. Measured potencies and affinities stand elsewhere. Unmarked numbers belong to inactive results.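 The calls were made as follows: active = spots per cell inhibited over 60%, with over 100 cells counted and total cytoplasm intensity under 500,000; inconclusive = wells with under 100 cells, flagged as likely toxic; inactive = the rest.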

The experiment deals with G-protein coupled receptor 55 (Homo sapiens) (UniProt Q9Y2T6). Description: GPR55 antagonists blocking LPI-driven arrestin recruitment, primary screen, imaging, U2OS, beta-arrestin-GFP, LPI agonist (AID 2013).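 Also: U2OS cells stably carrying GPR55 and arrestin-GFP stimulated by 5 µM LPI near EC80; imaged beta-arrestin-GFP aggregate spots per cell after agonist stimulation; plate controls were LPI-stimulated DMSO wells for no effect and DMSO wells without LPI for full effect.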 Particulars: U2OS GPR55 beta-arrestin-GFP translocation imaging, LPI antagonism; at 10 µM; stronger effect = higher value.
Chain of G-protein coupled receptor 55 (Homo sapiens) (Q9Y2T6 whole entry, looked up): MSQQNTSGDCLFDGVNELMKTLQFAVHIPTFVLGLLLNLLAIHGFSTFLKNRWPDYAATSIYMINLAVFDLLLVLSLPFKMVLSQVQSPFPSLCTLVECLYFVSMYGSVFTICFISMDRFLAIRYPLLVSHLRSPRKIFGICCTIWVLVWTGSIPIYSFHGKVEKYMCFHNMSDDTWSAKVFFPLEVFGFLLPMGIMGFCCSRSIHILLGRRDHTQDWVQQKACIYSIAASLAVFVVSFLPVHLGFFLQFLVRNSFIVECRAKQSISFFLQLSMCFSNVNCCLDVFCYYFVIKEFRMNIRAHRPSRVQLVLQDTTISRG
In the case of `Fc1ccc(NC(=S)NC2CCN(Cc3ccccc3)CC2)cc1`, the inhibition was 28.1%. As for `O=C(Nc1ccccc1Cl)c1ccccc1`, the inhibition was 3.2%. As for `CCCCNS(=O)(=O)c1cccc(S(=O)(=O)N2CCCC2)c1`, the inhibition was 11.2%. To `N#Cc1cccc(NC(=O)COC(=O)c2ccc3c(=O)n4c(nc3c2)CCC4)c1` belongs 3%. Regarding `N#Cc1c(N)nc2c(c1-c1cccc(O)c1)CCCCCC2`, the inhibition is 76% (active). Consider `Cc1ccc(OCCN2CCN(CC(O)Cn3c4ccccc4c4ccccc43)CC2)cc1` (centres undefined), for which the inhibition is 72.6% (active). As to `Cn1c(C(=O)N[C@@H](Cc2ccccc2)C(=O)NCCC(=O)O)cc2cc(Cl)ccc21`, the inhibition is 2.2%. As to `CCOC(=O)c1c(N)sc(C(O)(C(F)(F)F)C(F)(F)F)c1-c1ccc(OC)cc1OC`, the inhibition was 22.9%.

Take `CCOC(=O)CCNC(=O)N1CCCC(N(C)CCc2ccc(OC)c(OC)c2)C1` (centres undefined): the inhibition was 6.3%. Take `Cc1cc(NC(=O)C2C3C(=O)N(Cc4ccc(Cl)cc4)C(C(=O)NC4CCCCC4)C34C=CC2(C)O4)no1` (centres undefined): the inhibition is 9.6%. For the compound `COc1ccc(C(CCNCc2ccccc2)c2ccc(F)cc2)cc1` (centres undefined), the inhibition is 37.5%. Take `COc1ccc2c(c1)C(NC(C)=O)C(=O)N2CCc1ccccc1` (centres undefined): the inhibition was 6.6%. As for `O=S(=O)(NC1CCCCC1Oc1ccccc1)c1ccc(Cl)cc1` (centres undefined), the inhibition is 12.4%. `CCC(=O)NC(c1ccccc1)c1c(OC(C)=O)ccc2ccccc12` (centres undefined): the inhibition is 9.1%.

In the case of `Cc1cc(NC(=O)CSc2nnc(C)o2)no1`, the inhibition was 4.5%.

Take `CCCNC(=O)C(Sc1ccccc1)c1ccccc1` (centres undefined): the inhibition is 8.1%. For `O=C1CC(NC(=O)c2ccc(Cl)cc2)C(=O)N1` (centres undefined), the inhibition is 8%.

On to `CCC(Sc1nc(N)cc(=O)[nH]1)C(=O)NC(C(=O)OC)c1ccccc1` (centres undefined), for which the inhibition is 3.4%. To `CCCCNC(=S)N(C)/N=C/c1sc(N2CCCCC2)nc1-c1cccs1` belongs 11.7%; to `COc1ccc(N(CC(=O)Nc2cc(C)ccc2C)S(=O)(=O)c2c(C)nn(C)c2C)cc1`, 10%; to `O=C(NCc1ccccn1)c1ccc(Cl)c(S(=O)(=O)N2CCCCCC2)c1`, 21.3%. On to `NS(=O)(=O)c1ccc(NC(=O)C(Sc2ccccc2)c2ccccc2)cc1` (centres undefined), for which the inhibition is 12.2%. With `CCc1nc(C)cn1S(=O)(=O)c1ccc([N+](=O)[O-])cc1`, the inhibition was 0.5%. The result for `CCOC(=O)c1c(-c2ccccc2)oc2ccc(O)c(CN3CCOCC3)c12` reads 34.5%; that for `COc1ccccc1-c1c(-c2ccc(OCC(=O)NN)cc2O)n[nH]c1C(F)(F)F`, 4.3%; that for `C[C@H](NC(=O)c1nc[nH]c1C(=O)NCc1ccc(CNC(=O)OC(C)(C)C)cc1)C(=O)OC(C)(C)C`, 18.1%. Regarding `CC(C)(C)n1nnnc1C(c1cccs1)N(Cc1cccnc1)Cc1ccco1` (centres undefined), the inhibition was 57.6%. In the case of `CN1C2CCC1/C(=C\c1ccccc1)C(=O)/C2=C\c1ccccc1`, the inhibition was 15.1%.

As to `COc1ccc(C2c3ccc(O)cc3Oc3ncn(CCN4CCOCC4)c(=N)c32)cc1` (centres undefined), the inhibition was 18.9%. To `CC(=O)N(c1ccccc1)C1CCCC1` belongs 3.9%; to `Cc1cccc(N(C)C(=O)c2cc(S(=O)(=O)N3CCc4ccccc43)cn2C)c1`, 8.9%; to `O=C1CC(C(=O)O)(c2ccccc2)c2cccc(F)c21` (centres undefined), -1.7%. Turning to `Cc1cccc(N=Nc2c(C)[nH]n(C(N)=S)c2=O)c1C`, the inhibition was 10.8%. With `NCC(O)COCCC12CC3CC(CC(C3)C1)C2` (centres undefined), the inhibition is 5.8%. The result for `Cc1ccc(NC(=O)Nc2cc(Cl)ccc2C2COC(=O)C2=N)cc1` (centres undefined) reads 7.5%; that for `Cc1ccc(NC2=NCC(Cc3ccc(Br)cc3)S2)cc1` (centres undefined), 49%. As for `CC(=O)Nc1ccccc1Oc1ccccc1`, the inhibition is -4.1%. On to `Cc1ccc(CNc2nc(C)cs2)cc1`, for which the inhibition is 4.7%. `N#C/C(=C\c1ccc(N2CCOCC2)o1)C(=O)Nc1ccc(O)cc1`: the inhibition was -2.9%. Turning to `Cc1nonc1NC(=O)CSc1nnc(N)s1`, the inhibition is -5.8%.

As to `CCC(C)n1c(SCC(=O)Nc2cc(C)on2)nc2ccccc2c1=O` (centres undefined), the inhibition was 15.5%. As to `COc1ccc(Cl)cc1C(=O)NCCN(C)C`, the inhibition was -0.9%. In the case of `N=c1n(CC(=O)c2cccc([N+](=O)[O-])c2)c2ccccc2n1Cc1ccccc1`, the inhibition is 28.3%. The result for `COc1ccc(OC)c(-c2csc(N(CC3CCCO3)C(=O)Cc3ccccc3)n2)c1` (centres undefined) reads 17.6%; that for `CCCCn1c(=O)[nH]c(=O)c2c1nc(CN1C(=O)c3ccccc3S1(=O)=O)n2CCC`, 8.3%.

In the case of `CCOc1ccc(Cl)cc1S(=O)(=O)N1CCC(C(=O)NCC2CCCO2)CC1` (centres undefined), the inhibition was -1.1%. To `Cc1sc(NC(=O)c2cc(-c3ccc(Cl)cc3)nc3ccccc23)c(C(N)=O)c1C` belongs 28.7%; to `CCS(=O)(=O)c1ccc(-c2csc(-c3ccccc3Cl)n2)c(Cl)c1Cl`, -11.1%. On to `COc1ccc(/C=N/NC(=O)c2cc(C34CC5CC(CC(C5)C3)C4)[nH]n2)cc1O`, for which the inhibition is 49.4%.

As for `COc1ccc(/C=C2\SC(N)=NC2=O)cc1`, the inhibition is -7%.

With `Nc1ccc(C2(c3ccc(N)cc3)OC(=O)c3ccccc32)cc1`, the inhibition is 4%.

For `CN(NC(=O)CN1C(=O)c2ccccc2C1=O)C1=NS(=O)(=O)c2ccccc21`, the inhibition was -1.6%. For `COc1cc(/C=C2\C(=O)N(c3ccc(NC(C)=O)cc3)N=C2c2ccccc2)ccc1O`, the inhibition was 89.7% (active). Take `Cc1cccn2c(=O)c3cc(C(=O)NCc4ccco4)c(=N)n(C4CCCCC4)c3nc12`: the inhibition is 50%. As for `Cc1ccc(-c2cc(C(=O)Nc3ccc(S(=O)(=O)Nc4cc(C)on4)cc3)c3ccccc3n2)c(C)c1`, the inhibition is 32.5%. For `O=C(NCCc1ccccc1)C1COc2ccccc2O1` (centres undefined), the inhibition is 5.5%. In the case of `CN(C)/C=N/c1nc2nccc(-c3ccccc3)n2n1`, the inhibition was -4.1%. With `O=C(N/N=C/c1ccc(OC(=O)c2ccccc2Cl)cc1)c1cc(O)cc(O)c1`, the inhibition was 4.4%. Consider `O=S1(=O)Cc2cc3ccccc3cc2C1`, for which the inhibition was 16.4%. Turning to `Cc1cc(N)n2nc(C)c(-c3ccccc3)c2n1`, the inhibition was -2.4%. As for `CC1=CC(C)(C)N2C(=O)C3(NCCc4c3[nH]c3ccccc43)c3cc(C)cc1c32` (centres undefined), the inhibition was 6.1%. Regarding `N=C1SCC(=O)N1c1ncc(Cc2cccc(Cl)c2)s1`, the inhibition is 98.9% (active).

On to `Cc1cc(Nc2ccc(Cl)cc2)nc(NCc2ccccc2)n1`, for which the inhibition was 13.1%. With `O=C(Nc1ccccc1)c1ccccc1NC(=O)C1CCCCC1`, the inhibition was -8.2%. On to `Cn1c(N)c(C(=O)COC(=O)CCC2CCCCC2)c(=O)n(C)c1=O`, for which the inhibition is 8.4%.

For `CNC(=S)N(CCc1c(C)[nH]c2ccc(Cl)cc12)Cc1cccs1`, the inhibition was 79.7% (active). On to `Cc1cc(O)c(C(C)C)cc1C1(c2cc(C(C)C)c(O)cc2C)OC(=O)c2ccccc21`, for which the inhibition is 6.1%. Take `COC(=O)C1=C(C)N(CC2CC2)C(=NCc2cc(OC)c(OC)c(OC)c2)N[C@H]1c1ccccc1`: the inhibition is -3%. `CC(Sc1nnc(-c2ccc(OC(F)F)cc2)o1)C(=O)NCC1CCCO1` (centres undefined): the inhibition is 17.5%.

Regarding `COc1ccccc1N1CCN(C(=O)NC23CC4CC(CC(C4)C2)C3)CC1`, the inhibition was 6.5%.

With `CC(=O)Nc1ccc(NC(=O)CC23CC4CC(CC(C4)C2)C3)cc1`, the inhibition was 55.6%.

Turning to `CC1(C)CC(=O)C2=C(C1)N(c1cccc(O)c1)C1=C(C2)C(=O)CC(C)(C)C1`, the inhibition is 28.2%. For the compound `C=CCNC(=O)/C(C#N)=C/c1ccccc1[N+](=O)[O-]`, the inhibition was 13.3%. For the compound `COC(=O)C1=C(C)NC(=O)CC1c1cccc(Cl)c1Cl` (centres undefined), the inhibition was 10%. With `COc1ccc(N2CCN(S(=O)(=O)c3ccc(Cl)s3)CC2)cc1`, the inhibition was -2%. The result for `COc1ccc2[nH]cc(C=O)c2c1` reads -7.9%; that for `CCOC(=O)N1CCN(C(=O)C2CCC(CNS(=O)(=O)c3ccccc3)CC2)CC1` (centres undefined), 14.3%. `CC1(C)CC(=O)C(CC(=O)Nc2ccc(S(N)(=O)=O)cc2)=C(O)C1`: the inhibition is 2.1%.

With `N#Cc1c(N)nc2c(c1-c1ccccc1)CCC2`, the inhibition was -2.3%. As for `CCOC(=O)C(=O)c1cn(C2OCC(OC(C)=O)C(OC(C)=O)C2OC(C)=O)c2ccccc12` (centres undefined), the inhibition is 6.8%. As for `CCOC(=O)c1cc(C#N)c(Oc2ccccc2OC)nc1-c1ccccc1`, the inhibition was 18.2%. Turning to `Fc1ccc(-c2csc(N3CCOCC3)n2)cc1`, the inhibition is -10.5%. Regarding `CSc1nnc(-c2sccc2OCc2ccc(C)cc2)n1C`, the inhibition was 28.1%.

`CC(C)(C)OC(=O)N1CCC(c2c(C(=O)NC3CC3)cnn2-c2ccc(Cl)cc2)CC1`: the inhibition is 4.1%. For `CCCCCCCc1c(C)nc(N2CCOCC2)[nH]c1=O`, the inhibition was 3.4%. As for `Cn1nc(C(=O)NCc2ccco2)c2ccccc2c1=O`, the inhibition was -3.1%.

For `Cc1ccc(OCCCn2ccnc2)c([N+](=O)[O-])c1`, the inhibition is 11.8%. Regarding `ONC(=Nc1ccccc1)c1ccc(Cl)cc1`, the inhibition is 19.2%. With `COc1ccc(C2CC(=O)c3cnn(-c4nc(C)cc(C)n4)c3C2)cc1OC` (centres undefined), the inhibition is 6.6%. On to `CCC(=O)N1c2ccc(S(=O)(=O)NCCc3ccc(OC)c(OC)c3)cc2CC1C` (centres undefined), for which the inhibition was -31.8%. In the case of `CCCCC(=O)N(Cc1ccc(F)cc1)C1CCS(=O)(=O)C1` (centres undefined), the inhibition was -2.9%. To `COc1cc(NC(=O)CN2CCCCC2)c(C)cc1[N+](=O)[O-]` belongs 10.9%.

Regarding `Cc1ccc2cccc(Oc3ncnc4scc(-c5ccccc5)c34)c2n1`, the inhibition is 77.9% (active). Regarding `CN(CC(=O)Nc1ccccc1Oc1ccccc1)Cc1ccccc1F`, the inhibition was 80.5% (active).

As a reminder, the inhibition is the change of the read-out against control, counted positive when it falls.
